# Only some compounds are listed: those with a hit (about 4.1% of all), similar ones and a draw of the others.
# DAX1 inh-1: DAX1 (NR0B1) inhibitors, primary screen, cell-based, HEK293, Gal4-DAX1, luciferase luminescence; Nuclear receptor subfamily 0 group B member 1 (Homo sapiens), P51843; HEK293 Gal4-DAX1 luciferase reporter; inhibition, % at 6.75 µM; actives 0.99% (n = 340,000); AID 504766, 2011;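 active = inhibition above the mean over all tested compounds plus 3 SD, cut at about 4.2% in these data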;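 also: 0% = DAX1-transfected cells with DMSO and 100% = empty-vector control cells with DMSO; inhibition shows as a rise in luminescence from relieved DAX1 repression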
# Target sequence (P51843 207-470 limits assumed): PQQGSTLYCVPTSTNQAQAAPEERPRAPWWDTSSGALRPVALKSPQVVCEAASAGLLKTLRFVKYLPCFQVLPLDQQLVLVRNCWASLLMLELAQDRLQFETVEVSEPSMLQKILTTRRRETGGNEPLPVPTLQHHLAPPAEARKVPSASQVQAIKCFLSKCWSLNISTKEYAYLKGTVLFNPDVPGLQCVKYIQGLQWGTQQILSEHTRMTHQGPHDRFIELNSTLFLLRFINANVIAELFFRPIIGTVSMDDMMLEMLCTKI
# hcDAF12 agonist: H. contortus DAF-12 nuclear receptor activators, primary screen, cell-based, luminescence, HEK293, lit1-tk-luc reporter. HEK293 hcDAF-12 lit1-tk-luc reporter; 0% DMSO, 100% Δ7-dafachronic acid. activation, % at 6.8 µM. actives 1.4% (n = 370,000);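 active = activation above the mean of all tested compounds plus 3 SD, cut at about 5.5% in these data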;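 also: 100% = response to 3 µM Δ7-dafachronic acid high control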
# DAX1 inh-2: DAX1 (NR0B1) inhibitors on StAR promoter, primary screen, cell-based, luminescence, SF-1 (NR5A1), full-length DAX-1. AID 652010, 2013. HEK293T StAR-luciferase reporter, SF-1/DAX-1 repression relief. inhibition, % at 6.8 µM. actives 1.1% (n = 370,000);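 active = inhibition above the mean over all tested compounds plus 3 SD, cut at about 3.6% in these data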;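 also: 0% = DAX-1 cells with DMSO and 100% = cells lacking DAX-1 with DMSO; higher inhibition means more luminescence from relief of DAX-1 repression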
# ssDAF-12 act: S. stercoralis DAF-12 nuclear receptor activators, primary screen, cell-based, luminescence, HEK293, GRIP1 co-expression, lit1-tk-luc; Nuclear hormone receptor DAF-12 (Strongyloides stercoralis); HEK293 ssDAF-12/GRIP1 lit1-tk-luc reporter; % of 3 µM dafachronic acid response; activation, % at 6.8 µM; actives 1% (n = 370,000);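 active = activation above the mean over all tested compounds plus 3 SD, cut at about 0.9% in these data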;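 also: 0% = DMSO-only wells and 100% = 3 µM delta7-dafachronic acid wells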
# hgDAF12 agonist: H. glycines DAF-12 receptor agonists, primary screen, cell-based, luminescence, HEK293, GAL4 fusion, UAS-luciferase; activation, % at 6.8 µM; Nuclear hormone receptor DAF-12 (Heterodera glycines), GAL4 fusion; HEK293 GAL4-hgDAF12 UAS-luciferase reporter, agonist luminescence; normalized to butyrate control; actives 1.8% (n = 370,000); AID 687014, 2013;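 active = activation above a cutoff set at the mean of all screened compounds plus 3 SD, cut at about 10% in these data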;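 also: 0% = DMSO wells and 100% = sodium butyrate wells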
# An asterisk follows results filed as active; · = no result given.
SMILES,DAX1 inh-1,hcDAF12 agonist,DAX1 inh-2,ssDAF-12 act,hgDAF12 agonist
CC(COc1ccc(C#N)cc1)CN1CCC(C(O)(c2ccccc2)c2ccccc2)CC1 (stereo unspecified),·,0,0,-1,0
O=C(Nc1cc(-c2ccccc2)[nH]n1)c1ccc(Cl)cc1,3,5,1,1.7*,10
O=C(O)c1ccc(/C=N/N2CCN(c3ccccc3)CC2)cc1,5.4*,2,1,-1,10
CC(=O)c1ccc(NC(=O)c2cc(Cl)sc2Cl)cc1,1,4,3,1.4*,12*
CC(=O)Nc1sc(C)c(C)c1C(=O)OCC(=O)Nc1ccccc1C(F)(F)F,2,1,1,-1,11*
O=C(C1CCCN1S(=O)(=O)c1cccc2ccccc12)N1CCN(c2ccccc2)CC1 (stereo unspecified),·,-3,0,2.5*,-4
Nn1c(SCC(=O)Nc2ccc(S(=O)(=O)Nc3nccs3)cc2)nnc1-c1ccco1,·,-2,0,-2,1
Nc1ccc(Cc2ccc([N+](=O)[O-])cc2)cc1,5.2*,2,-1,-1,0
Cc1ccc2oc(C(=O)Nc3nnc(C)s3)c(C)c2c1,1,3,1,-1,5
O=S(=O)(c1c(Cl)sc(Cl)c1Br)N1CCCC1,0,-1,0,1.5*,-1
O=C1c2ccccc2C(c2nnnn2-c2ccc3ccccc3c2)N1C1CC1 (stereo unspecified),·,1,2,-1,-1
O=C(Oc1ccccc1N1C(=O)C2CC=CCC2C1=O)c1ccc(Br)cc1 (stereo unspecified),0,1,1,1.2*,0
CCCN1CCC2(CC1)NC(C(=O)O)Cc1c2[nH]c2ccccc12 (stereo unspecified),1,·,·,·,·
Cc1ccc(C(=O)/C=C\Nc2ccc(C)c(C)c2)cc1,3,4,1,0,13*
O=C(Oc1ccccc1/C=C\C(=O)c1cc2ccccc2o1)c1ccccc1,0,6.2*,1,0,10
C[C@H]1[C@@H](OC(=O)N2CCCC2)CC[C@@]23CCCN2C(=O)CCC[C@@H]13,·,0,·,-2,-1
Nc1ccc(OCc2ccccc2)cc1[N+](=O)[O-],0,1,-1,-1,11*
O=C(CC(=O)Nc1ccccc1)Nc1ccccc1,4.3*,-1,0,0,1
COC(=O)[C@@H](Cc1ccccc1)NC(=O)[C@H]1O[C@@H](n2cnc3c(N)ncnc32)[C@H](O)[C@@H]1O,·,-1,-1,-1,4
CCOC(=O)[C@]12CCCCC/C=C\1N(Cc1ccc(OC)cc1)C(=O)[C@H]2CC(=O)NCCc1ccccc1OC,·,-3,0,-2,-2
Cc1cc(Cl)ccc1OCCn1cncn1,0,6.0*,0,0,4
CN(C)CCC(=O)c1ccc2c(c1)OCO2,4,-1,0,-1,-1
COC(=O)[C@]12C[C@H](CC(=O)N3CCSCC3)C(=O)N(Cc3ccc4c(c3)OCO4)C1=C[C@H](C(C)C)O[C@@H]2C1CC1,·,-2,0,-1,2
O=C(Nc1nc2ccc([N+](=O)[O-])cc2s1)C1CCCO1 (stereo unspecified),5.4*,2,1,0,6
CCN1C(=O)Nc2cccc3cccc1c23,4.8*,1,-1,0,-2
SMILES,DAX1 inh-1,hcDAF12 agonist,DAX1 inh-2,ssDAF-12 act,hgDAF12 agonist
CC(C)C[C@H]1COc2cc(Br)ccc2S(=O)(=O)N1Cc1cn(Cc2ccc(Cl)cc2)nn1,·,-1,0,-1,-2
CN(C)c1ccc(/C=C/C(=O)c2ccccc2O)cc1,5.8*,1,2,0,11*
O=C(NC1CCCCC1)C1c2ccccc2OCC(=O)N1Cc1ccco1 (stereo unspecified),·,-1,4.4*,-1,1
Nc1[nH]n(-c2ccccc2)c(=O)c1N=Nc1ccc2c(c1)OCO2,0,-1,1,-2,3
CCOc1ccc(-c2nc(CSc3nnc(N)s3)cs2)cc1,1,3,1,0,12*
COc1cccc(C(=O)O/N=C(\N)c2ccncc2)c1OC,2,1,1,-1,4
CCCSc1nc2c(cnn2-c2ccccc2)c(=O)n1N,1,5.8*,1,-1,13*
CCOc1ccccc1N1CCN(CC(=O)Nc2cc(C)on2)CC1,0,1,-1,-1,2
COc1ccc2cc(-c3cc(C(=O)OCC(=O)NC4CCS(=O)(=O)C4)c4ccccc4n3)ccc2c1 (stereo unspecified),-1,4,4.4*,0,15*
Cc1ccc(CNC(=O)C2CCC(=O)N(CCc3ccc(Cl)cc3)C2)s1 (stereo unspecified),1,-1,-1,1.1*,2
Cc1cc2c([nH]c3ccccc32)c(C)n1,4,-1,0,0,3
O=C(CCSc1ccccc1)N1CCN(c2ccccc2)CC1,3,2,3,0,12*
COC(=O)[C@]12C[C@H](CC(=O)NCc3cccs3)C(=O)N(Cc3ccccc3)C1=C[C@H](COCc1ccccc1)O[C@@H]2C,·,-2,-1,-1,11*
O=C(Nc1cccc(Cl)c1Cl)c1csc([C@@H]2O[C@H](CO)[C@@H](O)[C@H]2O)n1,·,0,2,-1,7
CCOC(=O)c1sc(Nc2nc(C)cc(C)n2)nc1C,1,-1,0,-2,1
COC(=O)c1c(-c2ccccc2)oc2c1C(OCCO)CCC2 (stereo unspecified),·,0,-1,-1,-1
COc1cccc(/C=C2\SC(N)=NC2=O)c1OS(=O)(=O)c1ccccc1,1,-1,1,1.1*,1
C=CCN1C(=O)[C@H](CC(=O)NCCCCc2ccccc2)[C@@]2(C(=O)OCC)CCCC=C12,·,-1,-2,-2,-2
Cc1ccc2nc(C3CCCCC3)c(Cc3cccc(F)c3)n2c1,·,-3,0,-1,0
O=C(NC1CCCCN(Cc2cccc(C(F)(F)F)c2)C1=O)c1cccc(C(F)(F)F)c1 (stereo unspecified),·,-2,-1,-1,-2
Cc1cc(NC(=O)CSc2nnc(C)n2-c2ccccc2)no1,0,1,1,-2,0
O=c1cc(CN(Cc2ccccc2)Cc2ccccc2)c2c(ccc3ccccc32)o1,·,3,1,1.8*,1

# Source: PubChem (The Scripps Research Institute Molecular Screening Center)
